Each structure is given as a SMILES string. Several values for one entry are separate records, joined by “and”; a condition that tells them apart may be missing. Equal values may be shown once. Inconclusive results are not listed. The source holds several records for some structures; these can differ, active in one and inactive in another. Activity calls are given as the source filed them. Unless noted, calls follow the shape of the dose curve; as a rule, active = well fitted curve in the direction sought with a large enough effect; inconclusive = small, poorly fitted or top-dose-only effect, or another doubt; inactive = no such curve, though single readings can be large; an effect the other way counts as inactive or inconclusive.

Experimental findings from PubChem BioAssay (NCATS) are described below.

For assay [1], the target named is Glutathione peroxidase 1 (Homo sapiens) (UniProt P07203). Kind of assay: Primary qHTS Assay for Inhibitors of Recombinant Selenoprotein Glutathione Peroxidase 1 (GPX1) (AID 1845191). Also: nearly all actives have a fitted effect of over 65% in size. Also: potency is read from the fitted curve at half-maximal effect. As to activity, negative = inhibition: % is scaled to controls: 0 for no effect and ±100 for the full control effect. The method, boiled down:
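NADPH consumption tracked by fluorescence at 340/450 nm between t=0 and t=15 min, room temperature. Final mix: 10 nM GPX1, 100 nM glutathione reductase, 1 mM GSH, 0.5 mM NADPH, 0.5 mM cumene hydroperoxide, 0.01% BSA; 30 min compound–enzyme preincubation.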

Assay [2] deals with Phospholipid hydroperoxide glutathione peroxidase GPX4 (Homo sapiens) (UniProt P36969). Nature of the assay: Primary qHTS Assay for Inhibitors of Recombinant Selenoprotein Glutathione Peroxidase 4 (GPX4) (AID 1845192). Also: nearly all actives have a fitted effect of over 65% in size. Also: potency is read from the fitted curve at half-maximal effect. The method, boiled down: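 NADPH consumption followed by fluorescence at 340/450 nm, t=0 and after 15 min at room temperature. Reaction started with cumene hydroperoxide (0.5 mM final) after 30 min compound–GPX4 preincubation; final 200 nM GPX4, 100 nM GR, 1 mM GSH, 0.5 mM NADPH.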
Chain of Phospholipid hydroperoxide glutathione peroxidase GPX4 (Homo sapiens) (P36969 whole entry, looked up): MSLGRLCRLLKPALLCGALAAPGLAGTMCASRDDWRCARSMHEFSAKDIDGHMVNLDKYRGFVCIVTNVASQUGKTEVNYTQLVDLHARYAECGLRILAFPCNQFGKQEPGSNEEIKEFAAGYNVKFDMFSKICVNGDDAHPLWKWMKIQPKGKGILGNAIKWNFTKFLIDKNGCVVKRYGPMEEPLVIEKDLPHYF
In general terms: qHTS replaces the single test concentration by a dilution series.

Assay [3] in a line: qHTS profiling for inhibitors of Plasmodium falciparum proliferation (AID 504749). Also: potency is read from the fitted curve at half-maximal effect.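 As to activity, negative = inhibition: 0% = DMSO vehicle and full inhibition = artemisinin control.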 As to all read-outs here: nearly all actives have a fitted effect of over 60% in size. To be noted: P. falciparum in erythrocytes, SYBR Green DNA, 72 h; for activity, negative = inhibition: at 28.7 µM (top of the series). Put shortly: (§1)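 In a 72 h erythrocytic culture (37 C, humidified, 5% CO2) at 2.5% hematocrit and 0.3% starting parasitemia, compounds were tested; SYBR Green I in detergent lysis buffer stained parasite DNA overnight.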

Assay [4] deals with 3D7. Described as above. The following applies: P. falciparum in erythrocytes, SYBR Green DNA, 72 h; series mostly up to 28.7 µM. The method, boiled down: as §1
Assay [5] in a line: qHTS drug screen for cell cycle checkpoint inhibitors in PARPi-resistant BRCA-mutant ovarian cancer cell lines. (AID 1963452; calls by dose curve). The following applies: PEO1/OlaR viability, CellTiter-Glo luminescence, 96 h, stronger effect = lower value. Put shortly: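 PEO1, PEO4 and PEO1/OlaR ovarian cancer cells, 600 per well, exposed 96 h at 37C to a dilution series. Viability read by CellTiter-Glo luminescence, normalized to DMSO and empty wells; activity summarized as Z-AUC.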

Assay [6] has as its target Luciferin 4-monooxygenase (Photinus pyralis) (UniProt P08659). Nature of the assay: Primary firefly luciferase (FLuc) qHTS assay for identification of artifact compounds. (AID 1845220).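 Also: plate controls were DMSO vehicle for no effect and no enzyme for full effect; nearly all actives have a fitted effect of over 60% in size.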 The following applies: outcome: dose series up to 54.1 µM. Put shortly: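 FLuc 10 nM; luciferin 10 uM; ATP 10 uM; Tris-acetate pH 7.6, Mg-acetate 10 mM; 15 min RT preincubation; 5 min reaction; luminescence.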

A short description of assay [7]: Primary fluorescence-based thiol-reactive (MSTI) qHTS assay for identification of artifact compounds. (AID 1845221).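 Also: thiol-reactive compounds lower the probe fluorescence signal; nearly all actives have a fitted effect of over 65% in size.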 Put shortly: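 In PBS pH 7.4 with 2% DMSO, each compound met 4 uM MSTI for one hour at ambient temperature, shielded from light, before fluorescence detection.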
Assay [8] has as its system Nanoluciferase (engineered Oplophorus gracilirostris luciferase). Kind of assay: Primary Nanoluciferase (NLuc) qHTS assay for identification of artifact compounds. (AID 1845222).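 Also: NLuc secreted into diluted conditioned medium of S16 cells; 0% = DMSO and -100% = no enzyme.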 The method, boiled down: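 NLuc from S16 cell medium (1:55) plus test compounds, 15 min, room temperature. Luminescence after Nano-Glo (1:100) addition, 5 min.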
Assay [9] is described as follows: Primary redox qHTS assay for identification of artifact compounds. (AID 1845223).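 Also: 0% = DMSO and 100% = reference compound.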 The method, boiled down:
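Redox-cycling detection via DTT (250 uM final) oxidation coupled to Amplex Red (25 uM)/HRP (250 mU/mL) in HBSS. 15 min preincubation plus 30 min after DTT, room temperature. Ex/Em 525/598 nm; 4-parameter Hill fit against DMSO and 10 uM DA3003.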

Where [10] appears, read: measured here: PEO1 parental Z-AUC.

Chain of Glutathione peroxidase 1 (Homo sapiens) (P07203 whole entry, looked up): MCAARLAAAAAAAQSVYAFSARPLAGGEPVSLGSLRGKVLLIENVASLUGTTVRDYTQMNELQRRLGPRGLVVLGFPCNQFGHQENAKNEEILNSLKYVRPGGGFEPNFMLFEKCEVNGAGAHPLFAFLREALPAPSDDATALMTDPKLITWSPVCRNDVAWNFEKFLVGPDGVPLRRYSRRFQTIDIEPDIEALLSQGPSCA

Regarding `CCCCCCCCCCCCCCCC(=O)OC[C@@H](O)[C@H]1OC[C@H](O)[C@H]1O`, the Potency entry in assay [1] and in [2] was “inactive” throughout.
On to `O=[N+]([O-])O[C@@H]1CO[C@H]2[C@@H]1OC[C@@H]2O`, for which the Potency result in [1] and in assay [2] was “inactive” in each case.
Take `CO[C@@H]1[C@H](OC(=O)/C=C/C=C/C=C/C=C/C(=O)O)CC[C@]2(CO2)[C@H]1[C@@]1(C)O[C@@H]1CC=C(C)C`: the Potency result in assay [1] is “inactive”. Further, the Potency in [2] was 14.1 µM (active).
The corresponding values for `C[C@H](NCCc1ccc(O)cc1)[C@H](O)c1ccc(O)cc1` are “inactive” and “inactive”.
As to `CCCCC(O)c1ccccc1` (centres undefined), the Potency entry in assay [1] and in assay [2] was “inactive” in each case.
In the case of `CO/N=C(\C(=O)N[C@@H]1C(=O)N2C(C(=O)O)=C(C[N+]3(C)CCCC3)CS[C@H]12)c1csc(N)n1`, the values for the Potency in assay [1] and in assay [2] were 11.4 µM (active) and 17.8 µM (active), respectively.
As for `C[C@]12CCC(=O)C[C@@H]1CC[C@@H]1[C@@H]2CC[C@]2(C)C=CC[C@@H]12`, the Potency entry in assay [1], in assay [2] and in assay [4] was “inactive” in each case. Besides, the activity, negative = inhibition in assay [3] (parasite line A) was -20.9% (inactive); in assay [3] (parasite line B), -5.73% (inactive).
For `OCc1ccccc1`, the Potency entry in assay [1] and in [2] was “inactive” each time. Also, the activity, negative = inhibition in assay [3] (parasite line B) was -27.8% (inactive).
`C=CC[N+]1([C@H]2C[C@H]3[C@@H]4CC[C@H]5C[C@H](O)[C@@H](N6CCOCC6)C[C@]5(C)[C@H]4CC[C@]3(C)[C@H]2OC(C)=O)CCCC1`: the Potency entry in assay [1], in [2] and in assay [4] was “inactive” throughout. Further, the Z-AUC in [5] is 1.19 (inactive); in assay [5] (setting [10]), 1.23; in [5] (measured here: PEO4 Z-AUC) it was 0.984.
Consider `N[C@@H](Cc1cc(I)c(Oc2ccc(O)c(I)c2)c(I)c1)C(=O)O`, for which the Potency entry in assay [1] and in [4] was “inactive” each time. The Potency entry in assay [2] is “inactive and 14.1 µM (active)”. Also, the outcome in assay [6], in assay [7], in assay [8] and in assay [9] was inactive. The activity, negative = inhibition in [3] (parasite line A) was -3.92% (inactive).
On to `CO[C@H]1O[C@@H]2O[C@@]3(C)CC[C@H]4[C@H](C)CC[C@@H]([C@H]1C)[C@@]24OO3`, for which the Potency result in assay [1] and in [2] was “inactive” each time. The Z-AUC is -0.105 (inactive) in assay [5], 0.613 in [5] (setting [10]) and 0.87 in [5] (measured here: PEO4 Z-AUC).
For `O=C(OCc1ccccc1)c1ccc(O)cc1`, the Potency result in assay [1], in assay [2] and in assay [4] was “inactive” throughout. The activity, negative = inhibition in assay [3] (parasite line A) was 10.7% (inactive); in assay [3] (parasite line B), 11.3% (inactive).
Consider `CCN(CC)CCOc1ccc2nc(N(C)C)sc2c1`, for which the Potency entry in assay [1] and in assay [2] was “inactive” throughout. For the same compound, the activity, negative = inhibition was 2.07% (inactive) in assay [3] (parasite line A) and 4.31% (inactive) in assay [3] (parasite line B).
With `CCC[C@@H]1C[C@@H](C(=O)N[C@@H]([C@H]2O[C@H](SC)[C@H](O)[C@@H](O)[C@H]2O)[C@H](C)Cl)N(C)C1`, the Potency entry in [1] and in [2] was “inactive” throughout. In addition, the Z-AUC in assay [5] is 1.72 (inactive); in [5] (setting [10]), 1.69; in [5] (measured here: PEO4 Z-AUC), 1.63.
Consider `CC(=O)Nc1ccc(NC(=S)NC(=O)c2ccc(C(C)(C)C)cc2)cc1`, for which the Potency result in assay [1] and in [2] was “inactive” throughout. Besides, the result in assay [6], in assay [7], in [8] and in [9] was inactive. Besides, in assay [3] (parasite line B), the activity, negative = inhibition was -2.21% (inactive). Besides, in [4], the Potency was 11.2 µM (active).
As to `CNC(=O)[C@H](Cc1c[nH]c2ccccc12)NC(=O)[C@@H](CC(=O)NO)CC(C)C`, the Potency entry in [1] and in assay [2] was “inactive” throughout. Besides, the Z-AUC in assay [5] is 0.599 (inactive); in [5] (setting [10]), 0.54; in assay [5] (measured here: PEO4 Z-AUC), 0.809. For the same compound, the Potency is 11.2 µM (active) in assay [3] (parasite line A) and 10 µM (active) in [4].
On to `FC(F)(F)C(F)(F)C(F)(F)C(F)(F)C(F)(F)C(F)(F)F`, for which the Potency entry in assay [1], in assay [2] and in assay [4] was “inactive” throughout. The activity, negative = inhibition in [3] (parasite line A) is 2.24% (inactive); in [3] (parasite line B) it was 2.03% (inactive).
Regarding `C=CC[C@@H]1/C=C(\C)C[C@H](C)C[C@H](OC)[C@H]2O[C@@](O)(C(=O)C(=O)N3CCCC[C@H]3C(=O)O[C@H](/C(C)=C/[C@@H]3CC[C@@H](O)[C@H](OC)C3)[C@H](C)[C@@H](O)CC1=O)[C@H](C)C[C@@H]2OC`, the Potency entry in assay [1] is “inactive and 2.55 µM (active)”; in assay [2] it was “inactive and 2.82 µM (active)”; in [3] (parasite line A), 2 µM (active); in [3] (parasite line B) it was 1.26 µM (active); in [4] it was 0.891 µM (active). Moreover, the values for the Z-AUC in assay [5], in [5] (setting [10]) and in assay [5] (measured here: PEO4 Z-AUC) were 1.09 (inactive), 0.699 and 1.02, respectively.
For `COc1ccc([C@@H]2CC(=O)c3c(O)cc(O[C@@H]4O[C@H](CO[C@@H]5O[C@@H](C)[C@H](O)[C@@H](O)[C@H]5O)[C@@H](O)[C@H](O)[C@H]4O)cc3O2)cc1O`, the Potency result in [1] and in [2] was “inactive” each time. Further, the Z-AUC in assay [5] is -0.188 (inactive); in assay [5] (setting [10]), 0.305; in assay [5] (measured here: PEO4 Z-AUC) it was 0.67.
As to `C/C=C/C=C/C(=O)O`, the Potency entry in assay [1], in assay [2] and in assay [4] was “inactive” throughout. Besides, the activity, negative = inhibition was -0.87% (inactive) in assay [3] (parasite line A) and -21% (inactive) in assay [3] (parasite line B).
On to `CN(C)CCOc1ccc(/C(=C(/CCCl)c2ccccc2)c2ccccc2)cc1`, for which the Potency entry in [1], in assay [2] and in assay [4] was “inactive” in each case. Also, the Z-AUC in assay [5] is 0.623 (inactive); in [5] (setting [10]), 0.97; in assay [5] (measured here: PEO4 Z-AUC), 0.656. The activity, negative = inhibition in [3] (parasite line A) was -4.58% (inactive); in assay [3] (parasite line B), -0.289% (inactive).
Turning to `COc1cc(C)c(/C=C/C(C)=C/C=C/C(C)=C/C(=O)O)c(C)c1C`, the Potency result in assay [1] and in assay [4] was “inactive” in each case. Moreover, the Potency in assay [2] is 16.1 µM (active). Also, the values for the Z-AUC in assay [5], in assay [5] (setting [10]) and in [5] (measured here: PEO4 Z-AUC) were 0.967 (inactive), 0.941 and 1.13, respectively. For the same compound, the activity, negative = inhibition in assay [3] (parasite line A) is -5.12% (inactive); in [3] (parasite line B) it was -0.604% (inactive).
With `O=C(CCCN1CCC(C(=O)c2ccc(F)cc2)CC1)c1ccc(F)cc1`, the Potency result in assay [1] and in [2] was “inactive” in each case. Besides, the activity, negative = inhibition in assay [3] (parasite line A) was -20.7% (inactive); in assay [3] (parasite line B), 15.1% (inactive).
Regarding `CCOC(=O)c1c[nH]c2cc(OCC(C)C)c(OCC(C)C)cc2c1=O`, the Potency result in assay [1] and in [2] was “inactive” each time. The Potency in assay [3] (parasite line A) was 0.0398 µM (active); in assay [3] (parasite line B), 0.0562 µM (active); in assay [4], 0.126 µM (active).
`CC(=O)NCCCS(=O)(=O)O`: the Potency entry in assay [1], in assay [2] and in assay [4] was “inactive” each time. In addition, the Z-AUC in assay [5] is 1.02 (inactive); in assay [5] (setting [10]) it was 1.45; in [5] (measured here: PEO4 Z-AUC) it was 1.03. Besides, the activity, negative = inhibition in assay [3] (parasite line A) was 2.58% (inactive); in assay [3] (parasite line B), 11.9% (inactive).
